APE1 inh = blocks human APE1 abasic DNA cleavage; P27695; recombinant APE1, TAMRA/BHQ-2 abasic DNA cleavage fluorescence; Potency, µM (highest dose often 65.8 µM), for the others: at the highest dose activity change, negative = inhibition, hits mostly inhibitors; 350,000 compounds, 0.35% hits;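 note: plate controls were vehicle for no effect and reference inhibitor for full effect; nearly all actives have a fitted effect of over 55% in size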
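APE1 at 0.75 nM preincubated 15 min at room temperature with compound. Reaction then started with 50 nM double-stranded THF-abasic substrate labelled with TAMRA/BHQ-2, and 525/598 nm fluorescence read kinetically. Activity taken as third-minus-first read difference, normalized to DMSO and NSC13755 controls.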
RECQ1 inh-1 = RECQ1 (human) helicase inhibition | P46063 | RECQ1 DNA unwinding, red fluorescence kinetic read | Potency, µM (highest dose often 57.3 µM), inactives show at the top dose activity, negative = inhibition, hits mostly inhibitors | 240,000 compounds, 0.54% hits;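 note: plate controls were vehicle for no effect and no enzyme for full effect; nearly all actives have a fitted effect of over 30% in size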
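RECQ1T1 50 nM; forked duplex (20 bp + 30-nt ss tails) 200 nM, ATP 2 mM final; pH 8.0, 2 mM MgCl2, 2.5 ug/ml poly(dI-dC); 15 min compound preincubation; discontinuous kinetic read over 2 h at RT.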
WRN inhibitor = inhibitors of human WRN helicase | AID 651768 | Q14191 | 360,000 compounds, 0.46% hits | WRN helicase unwinding, fluorescent forked duplex, kinetic | Potency, µM (highest dose often 114 µM), inactives show top-dose activity change, negative = inhibition, usual class: inhibitors; note: nearly all actives have a fitted effect of over 55% in size
Target sequence (Q14191 whole entry, looked up): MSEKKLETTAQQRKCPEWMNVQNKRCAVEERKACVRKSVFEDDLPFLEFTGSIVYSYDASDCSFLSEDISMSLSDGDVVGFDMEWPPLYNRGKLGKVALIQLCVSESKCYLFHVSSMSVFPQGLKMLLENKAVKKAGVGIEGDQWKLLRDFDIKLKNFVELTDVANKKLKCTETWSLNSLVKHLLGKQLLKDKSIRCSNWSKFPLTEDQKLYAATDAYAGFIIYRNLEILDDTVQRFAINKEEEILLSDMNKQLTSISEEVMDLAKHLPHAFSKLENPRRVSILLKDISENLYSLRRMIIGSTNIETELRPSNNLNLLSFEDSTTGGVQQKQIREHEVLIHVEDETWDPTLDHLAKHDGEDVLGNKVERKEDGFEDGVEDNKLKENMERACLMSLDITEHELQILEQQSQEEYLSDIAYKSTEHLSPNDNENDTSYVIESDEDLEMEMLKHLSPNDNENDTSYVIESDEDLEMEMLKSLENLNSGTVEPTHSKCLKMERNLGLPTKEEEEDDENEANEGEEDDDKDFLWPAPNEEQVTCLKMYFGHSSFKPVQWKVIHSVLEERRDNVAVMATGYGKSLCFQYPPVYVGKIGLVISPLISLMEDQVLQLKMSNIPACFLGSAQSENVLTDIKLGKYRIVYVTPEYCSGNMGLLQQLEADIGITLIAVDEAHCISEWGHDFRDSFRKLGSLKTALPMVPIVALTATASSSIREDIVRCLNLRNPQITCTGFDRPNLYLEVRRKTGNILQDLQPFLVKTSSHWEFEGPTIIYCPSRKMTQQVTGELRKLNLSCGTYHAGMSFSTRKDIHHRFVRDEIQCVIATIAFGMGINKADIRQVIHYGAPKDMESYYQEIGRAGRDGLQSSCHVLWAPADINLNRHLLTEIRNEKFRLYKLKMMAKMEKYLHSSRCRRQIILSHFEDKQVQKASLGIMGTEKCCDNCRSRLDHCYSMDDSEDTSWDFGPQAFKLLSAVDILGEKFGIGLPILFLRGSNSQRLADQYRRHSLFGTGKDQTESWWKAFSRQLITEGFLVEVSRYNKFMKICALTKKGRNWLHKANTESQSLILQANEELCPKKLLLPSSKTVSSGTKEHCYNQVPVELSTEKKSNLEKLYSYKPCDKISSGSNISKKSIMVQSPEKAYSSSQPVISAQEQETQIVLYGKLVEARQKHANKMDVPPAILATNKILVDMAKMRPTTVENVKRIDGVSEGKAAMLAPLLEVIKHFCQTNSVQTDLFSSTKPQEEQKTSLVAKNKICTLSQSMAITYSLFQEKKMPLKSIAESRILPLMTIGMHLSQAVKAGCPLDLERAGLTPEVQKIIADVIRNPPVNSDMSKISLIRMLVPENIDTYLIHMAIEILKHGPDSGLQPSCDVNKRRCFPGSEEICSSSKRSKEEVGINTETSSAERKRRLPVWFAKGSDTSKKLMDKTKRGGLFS
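Kinetic fluorescence helicase assay: unwinding of a quenched forked DNA duplex (100 nM final) with 2 mM ATP final raises red fluorescence (525/598 nm). Compounds sat 15 min at room temperature with 20 nM WRN beforehand.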
L3MBTL1 block = blocks human L3MBTL1. Q9Y468. AlphaScreen L3MBTL1–H3K9me1 peptide binding. Potency, µM (series often up to 57.1 µM), inactives show top-dose activity, negative = inhibition, usual class: inhibitors. 230,000 compounds, 0.66% hits. AID 485360; note: nearly all actives have a fitted effect of over 60% in size
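AlphaScreen assay: L3MBTL1 (50 nM final) was preincubated 30 min at room temperature with biotinylated H3(1-15)K9me1 peptide (75 nM final), then 30 min with library compounds; streptavidin donor and nickel chelate acceptor beads (10 ug/mL final) added, 30 min dark.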
BLM helicase inh = Bloom syndrome helicase (human) inhibition; AID 2528; Potency, µM (top dose mostly 56.1 µM), without a hit: at the top dose activity change, negative = inhibition, most hits filed as inhibitors; 350,000 compounds, 0.2% hits; recombinant BLM DNA unwinding, fluorescence dequenching;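 note: plate controls were vehicle for no effect and no enzyme for full effect; nearly all actives have a fitted effect of over 35% in size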
RECQ1 inh conf = confirmation of human RECQ1 helicase inhibitors. shares compounds with RECQ1 inh-1. RECQ1 helicase DNA unwinding, fluorescence. Potency, µM (doses to about 229 µM), without a hit: at the highest dose activity change, negative = inhibition, actives largely listed as inhibitors. 610 compounds, 28% hits. AID 2708; note: nearly all actives have a fitted effect of over 45% in size
ADP FP counter = ADP displacement flagged in RECQ1 inhibitor counter-screen. AID 2711. ADP fluorescence polarization displacement counterscreen. shares compounds with RECQ1 inh-1. 530 compounds, 27% hits. Potency, µM (doses to about 228 µM), without a hit: top-dose activity change, negative = inhibition, usual class: inhibitors; note: nearly all actives have a fitted effect of over 45% in size
RECQ1 inh-2 = confirmation of human RECQ1 helicase inhibitors; shares compounds with RECQ1 inh-1; recombinant RECQ1 DNA unwinding, red fluorescence; Potency, µM (doses to about 119 µM), inactives show at the top dose activity, negative = inhibition, hits mostly inhibitors; 1,100 compounds, 15% hits; note: nearly all actives have a fitted effect of over 50% in size
* = called active by the depositor; i = inactive; ? = inconclusive; . = no result shown; ! = a repeat was not active; [ ] = another dose, or the depositor's remark. Hits are enriched below; roughly 0.92% of the tested compounds scored in any of these assays. Calls come from the whole dose curve; as a rule, active = well fitted curve in the direction sought with a large enough effect; inconclusive = small, poorly fitted or top-dose-only effect, or another doubt; inactive = no such curve, though single readings can be large; an effect the other way counts as inactive or inconclusive. Unless noted, % is set by controls: 0 for no effect and ±100 for the full control effect; potency is the fitted concentration of half-maximal effect.

SMILES	APE1 inh	RECQ1 inh-1	WRN inhibitor	L3MBTL1 block	BLM helicase inh	RECQ1 inh-2	others
Cc1ccccc1C(=O)Nc1ccc(OCc2cc(=O)n3ccccc3n2)cc1	.	.	.	.	-5%	.
Cc1ccc(C)c(CSc2nnc(-c3ccccn3)n2N)c1	0%	7%	-8%	-18%	-2%	.
Fc1cccc2sc(Nc3nc4cc5c(cc4s3)OCO5)nc12	27%	-6%	-2%	7%	2%	.
CSc1nc(NCc2ccco2)c2sc3nc(C(C)C)c4c(c3c2n1)CC(C)(C)OC4	11%	i	6%	2%	-5%	.
CC[C@H](C)[C@H](NC(=O)[C@H](Cc1ccc(O)cc1)NC(=O)[C@@H]1CCCN1C(=O)[C@@H](N)CCCN=C(N)N)C(=O)N[C@@H](CC(C)C)C(=O)O	-2%	10%	.	.	0%	.
Cc1cc(-c2csc(NC(=O)c3ccc(=O)n(C)n3)n2)c(C)n1CC1CCCO1 (stereo unspecified)	-9%	?	-29%	-4%	?	-4%
Nc1nc2c(ncn2COC(CO)CO)c(=O)[nH]1	32%	-13%	1%	-4%	5%	.	RECQ1 inh conf=-4%[69.1 µM]
c1coc(-c2nnc3sc(Cc4cccs4)nn23)c1	25µM*	?	45µM*	.	-27%	?
O=C(O)c1ccccc1OS(=O)(=O)O	?	-1%	.	.	4%	.
CCOC(=O)C1=C(C)N=C2c3ccccc3C(=O)C2C1c1ccc(Cl)cc1 (stereo unspecified)	-4%	-17%	-21%	?	-10%	.
O=C(O)c1cccc(-c2ccc3c(c2)OCO3)c1	11%	.	4%	.	-4%	.
O=C(CN(c1ccccc1)S(=O)(=O)c1ccccc1)NCCSCc1ccco1	7.9µM*	14µM*	-12%[11.6 µM]	-14%	-27%	?	RECQ1 inh conf=50µM*;ADP FP counter=50µM*
CCc1ccccc1NC(=O)NC(CC)Cn1nnc2ccccc2c1=O (stereo unspecified)	.	.	.	.	-4%	.
C=CCSc1nc(=O)n2ccc(C)cc2n1	-5%	1.6µM*	-7%[11.6 µM]	.	-21%	-21%	RECQ1 inh conf=5%[114 µM];ADP FP counter=-6%[91.9 µM]
CC(C)(C)[C@H]1COC(=O)[C@H](NC(=O)OCC2c3ccccc3-c3ccccc32)C/C=C\C[C@@H](CC(=O)N[C@H](CO)Cc2ccccc2)C(=O)N1	-16%	.	7%	-1%	.	.
CC[C@H]1OC(=O)C[C@@H](O)[C@H](C)[C@@H](O[C@@H]2O[C@H](C)[C@@H](O)[C@H](N(C)C)[C@H]2O)[C@@H](CCN2C[C@H](C)C[C@H](C)C2)C[C@@H](C)C(=O)/C=C/C(C)=C/[C@@H]1CO[C@@H]1O[C@H](C)[C@@H](O)[C@@H](OC)[C@H]1OC	-2%	.	.	.	.	.
CCOC(=O)C1CCN(C(=O)Nc2ccc3nc(-c4ccco4)c(-c4ccco4)nc3c2)CC1	7.9µM*	10µM*	35µM*	3.5µM*	4.5µM*	?
CC(=O)N1CCC[C@@]2(CCN(Cc3nccs3)C2)C1	0%	-4%	.	.	-4%	.
O=C(O)CCC(=O)Nc1nc2nccc(-c3ccccc3)n2n1	?	-25%	-1%	-18%	9%	.	RECQ1 inh conf=?;ADP FP counter=-2%
COc1cccc(CNC(=O)CCCN2C(=O)CCn3nc(-c4cccn4C)cc32)c1	.	.	.	.	0%	.
O=C1C=C(Nc2ccc(O)cc2)CC(c2ccco2)C1 (stereo unspecified)	-1%	6%	-2%	?	-2%	.
COc1ccc(-c2nc3sc(CCNC(=O)Cc4ccccc4)c(C)n3n2)cc1	.	.	.	.	2%	.
CCOc1ccc(S(=O)(=O)Nc2nc3ccccc3nc2-n2ccc(=NC(=O)c3ccccc3C)cc2)cc1	-4%	?	-26%	-1%	-16%	-2%
Nc1c(N2CCCC2)cc(Cl)c2nonc12	?	?	-27%	28µM*	?	?
Cc1ccc(NC(=S)NC(=O)/C=C/c2ccco2)c(O)c1	?	?	-19%	-10%	-14%	-23%
SMILES	APE1 inh	RECQ1 inh-1	WRN inhibitor	L3MBTL1 block	BLM helicase inh	RECQ1 inh-2	others
Cc1cc(C)n(CCc2nc(-c3ccco3)cs2)n1	?	35µM*	?	.	?	?
CC1CCN(CCCn2c(=S)[nH]c3c(sc4ccc([N+](=O)[O-])cc43)c2=O)CC1	17%	?	?	15%	-1%	?
CCNc1ncc2nc(-c3cc(F)cc(F)c3)c(=O)n(CCc3ccccc3)c2n1	?	?	.	.	-9%	16µM*
O=C(O)CCC(NC(=O)C1CCCN1C(=O)OCc1ccccc1)C(=O)O (stereo unspecified)	4%	-19%	0%	21%	3%	.	RECQ1 inh conf=3%;ADP FP counter=?
COc1ccc(Nc2ccccc2N)cc1	-5%	22µM*	?	-7%	-24%	45µM*
Cc1c(C(=O)NCc2ccc3c(c2)cc(C)n3C)cccc1[N+](=O)[O-]	?	?	-24%	-6%	-6%	-9%
Cc1ccc(NC(=O)CCC(=O)N2Cc3ccccc3Oc3ncccc32)cc1Cl	.	.	.	.	-3%	.
COCCN1C(=O)C(=O)/C(=C(/O)c2ccc(S(=O)(=O)N3CCOCC3)cc2)C1c1cccc(O)c1 (stereo unspecified)	-8%	-3%	1%	1%	8%	.	RECQ1 inh conf=0%;ADP FP counter=4%
CCCCNC1=CC(=O)C(=O)c2ccccc21	8%	14%	8%	-14%	-10%	.
Cc1ccc(/C=N/n2c(-c3ccccn3)n[nH]c2=S)o1	3%	-9%	-7%	?	-1%	.
Cc1ccc(S(=O)(=O)NCC(=O)N(CC(=O)NCC2CCCO2)Cc2ccco2)cc1 (stereo unspecified)	?	22µM*	-3%[57.1 µM]	?	-28%	-14%
COc1ccc(/C=C/C(=O)c2ccc(OC)cc2OC)cc1	-3%	-11%	-3%	-5%	-4%	.
COCCNC(=O)C1Nc2ccc(C(F)(F)F)cc2C2C=CCC12 (stereo unspecified)	.	.	13%	.	.	.
COc1ccc(Cl)c(Cn2cnc3c(cnn3C(C)(C)C)c2=O)c1	19%	.	.	.	.	.

Screens from PubChem BioAssay.
